Test results published in PubChem BioAssay (Tox21).
Several values for one entry are separate records, joined by “and”; a condition that tells them apart may be missing. Equal values may be shown once. More than one record can exist for a structure, and the calls need not agree. Activity calls are given as the source filed them. Where a call stands in place of a potency, no number is given. Unless noted, the call rests on the fitted dose curve; in most records, active means well fitted curve in the direction sought with a large enough effect in the repeat runs; inconclusive means weak or mixed curves; inactive means no such curve, though single readings can be large; an effect the other way counts as inactive or inconclusive.

How the values were obtained:
[1] = qHTS assay to identify small molecule antagonists of the thyroid receptor (TR) signaling pathway (AID 743065); further: nearly all actives have a fitted effect of over 55% in size; further: potency means the concentration at half of the fitted maximal effect
Summary of the method: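 GH3.TRE-Luc rat pituitary cells (two TREs driving luciferase) were dosed with compound, then stimulated with 1 nM T3 (final) for 23.5 h at 37 C. ONE-Glo luminescence was the read-out, with CellTiter-Fluor fluorescence as the cytotoxicity counter-screen.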

[2] = tested on: thyroid hormone receptor (rat, GH3 cells); assay: qHTS assay to identify small molecule agonists of the thyroid receptor (TR) signaling pathway (AID 743066; calls by dose curve)
[3] = molecular target: Estrogen receptor (Homo sapiens) (UniProt P03372); assay: qHTS assay to identify small molecule antagonists of the estrogen receptor alpha (ER-alpha) signaling pathway (AID 743069; active means well fitted curve in the direction sought with a large enough effect in the signal ratio in the repeat runs, not every such curve was filed as active; inconclusive means weak or mixed curves, or effect the other way; inactive means no such curve, though single readings can be large or run the other way; the % refers to the signal ratio; further: potency means the concentration at half of the fitted maximal effect)
Estrogen receptor (Homo sapiens), sequence (P03372 whole entry, looked up): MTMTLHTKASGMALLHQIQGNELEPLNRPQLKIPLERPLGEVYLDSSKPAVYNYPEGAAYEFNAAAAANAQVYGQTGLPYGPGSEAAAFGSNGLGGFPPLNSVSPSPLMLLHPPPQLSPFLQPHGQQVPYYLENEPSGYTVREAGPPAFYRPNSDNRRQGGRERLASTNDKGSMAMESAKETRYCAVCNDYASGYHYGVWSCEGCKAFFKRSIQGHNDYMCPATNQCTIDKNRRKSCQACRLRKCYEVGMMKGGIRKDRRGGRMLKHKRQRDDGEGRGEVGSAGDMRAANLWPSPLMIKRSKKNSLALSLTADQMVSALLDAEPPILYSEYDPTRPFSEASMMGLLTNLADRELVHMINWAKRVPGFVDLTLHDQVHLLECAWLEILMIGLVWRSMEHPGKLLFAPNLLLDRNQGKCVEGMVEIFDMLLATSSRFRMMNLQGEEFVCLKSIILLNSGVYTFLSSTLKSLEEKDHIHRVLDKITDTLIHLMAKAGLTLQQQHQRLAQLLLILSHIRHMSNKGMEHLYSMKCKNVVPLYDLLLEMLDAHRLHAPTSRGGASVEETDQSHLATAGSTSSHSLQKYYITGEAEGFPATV
Summary of the method: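 Beta-lactamase FRET fluorescence is read after 2 hr at room temperature with LiveBLAzer B/G substrate. Before that, ER-alpha-bla HEK293 cells sit 4 hr after plating, then receive compound plus 17beta-estradiol and incubate 18 hr at 37C.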

[4] = qHTS assay to identify small molecule antagonists of the estrogen receptor alpha (ER-alpha) signaling pathway - cell viability counter screen (AID 743074; calls by dose curve;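 further: HEK293 cells carrying ER-alpha-UAS-bla reporter stimulated with 17beta-estradiol; nearly all actives have a fitted effect of over 45% in size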)
[5] = molecular target: Estrogen receptor (Homo sapiens) (UniProt P03372); assay: qHTS assay to identify small molecule agonists of the estrogen receptor alpha (ER-alpha) signaling pathway (AID 743075; calls by dose curve;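 further: HEK293 GripTite cells with ER-alpha and UAS-driven beta-lactamase reporter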; further: potency means the concentration at half of the fitted maximal effect)
[6] = molecular target: Estrogen receptor (Homo sapiens) (UniProt P03372); assay: qHTS assay to identify small molecule agonists of the estrogen receptor alpha (ER-alpha) signaling pathway using the BG1 cell line (AID 743079); conditions: BG1Luc4E2 cells, ERE-luciferase agonist, 22 h; activation: at 70.3 µM (top of the series) unless noted; further: nearly all actives have a fitted effect of over 20% in size; further: potency means the concentration at half of the fitted maximal effect
[7] = qHTS assay to identify small molecule antagonists of the estrogen receptor alpha (ER-alpha) signaling pathway using the BG1 cell line (AID 743080; calls by dose curve;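 further: BG1 cells stimulated with 17beta-estradiol alongside compound; nearly all actives have a fitted effect of over 25% in size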)
Summary of the method: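 Readout is ONE-Glo luminescence, taken 30 min at room temperature after reagent addition, preceded by a CellTiter-Fluor viability read; BG1-Luc-4E2 cells had received compound and 17beta-estradiol for 21.5 h at 37 C.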

[8] = qHTS assay to identify small molecule antagonists of the estrogen receptor alpha (ER-alpha) signaling pathway using the BG1 cell line - cell viability counter screen (AID 743081);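 further: compound given together with 17beta-estradiol as the ER stimulus; nearly all actives have a fitted effect of over 45% in size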; further: potency means the concentration at half of the fitted maximal effect
Aromatase (Homo sapiens) = Aromatase (Homo sapiens) (UniProt P11511); assay: qHTS assay to identify aromatase inhibitors (AID 743083); further: nearly all actives have a fitted effect of over 55% in size; further: potency means the concentration at half of the fitted maximal effect
Aromatase (Homo sapiens), sequence (P11511 whole entry, looked up): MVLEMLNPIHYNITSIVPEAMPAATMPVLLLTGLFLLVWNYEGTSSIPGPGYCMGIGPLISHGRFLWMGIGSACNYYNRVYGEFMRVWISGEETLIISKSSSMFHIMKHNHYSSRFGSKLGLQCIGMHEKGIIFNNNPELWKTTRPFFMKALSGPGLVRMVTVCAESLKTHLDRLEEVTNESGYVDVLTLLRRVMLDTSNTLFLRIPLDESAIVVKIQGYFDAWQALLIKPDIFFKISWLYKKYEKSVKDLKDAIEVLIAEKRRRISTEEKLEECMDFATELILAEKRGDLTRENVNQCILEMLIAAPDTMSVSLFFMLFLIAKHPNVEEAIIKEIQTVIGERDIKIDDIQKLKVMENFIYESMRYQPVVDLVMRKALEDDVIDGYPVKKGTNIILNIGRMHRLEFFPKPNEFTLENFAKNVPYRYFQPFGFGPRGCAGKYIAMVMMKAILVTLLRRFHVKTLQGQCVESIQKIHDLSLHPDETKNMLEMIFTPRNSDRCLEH

[9] = qHTS assay to identify aromatase inhibitors - cell viability counter screen (AID 743084);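 further: cells stimulated with testosterone during compound exposure; nearly all actives have a fitted effect of over 55% in size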; further: potency means the concentration at half of the fitted maximal effect
[10] = qHTS assay to identify small molecule that activate the aryl hydrocarbon receptor (AhR) signaling pathway - cell viability counter screen (AID 743086); further: nearly all actives have a fitted effect of over 45% in size; further: potency means the concentration at half of the fitted maximal effect
Summary of the method: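 HepG2-AhR-luc (HG2L7.5c1) cells, 4000/well, treated 24 h at 37 C with compound; viability measured as CellTiter-Fluor fluorescence after 30 min in the same wells as the luciferase read.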

[11] = qHTS assay to identify small molecule antagonists of the peroxisome proliferator-activated receptor gamma (PPARg) signaling pathway - cell viability counter screen (AID 743194); conditions: Potency: co-treated with 50 nM rosiglitazone unless noted; further: nearly all actives have a fitted effect of over 55% in size; further: potency means the concentration at half of the fitted maximal effect
Summary of the method: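 Cytotoxicity counter screen in PPARg-bla HEK293H cells, same wells as reporter assay. Compounds plus 50 nM rosiglitazone (final) for 17 h at 37 C, then viability read by CellTiter-Glo luminescence.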

[12] = qHTS assay for small molecule agonists of the antioxidant response element (ARE) signaling pathway (AID 743202; active means well fitted activation curve with a large enough effect in the signal ratio in the repeat runs, not every such curve was filed as active; inconclusive means weak or mixed curves, or effect the other way; inactive means no such curve, though single readings can be large or run the other way; the % refers to the signal ratio; further: potency means the concentration at half of the fitted maximal effect)
Summary of the method: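 HepG2 ARE-bla reporter line, 2,000 cells/well; 5 h preincubation 37 C/5% CO2; compound (DMSO) 16 h 37 C; B/G FRET substrate 2 h RT; fluorescence intensity.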

[13] = qHTS assay for small molecule agonists of the antioxidant response element (ARE) signaling pathway - cell viability counter screen (AID 743203; calls by dose curve; further: nearly all actives have a fitted effect of over 55% in size)
Summary of the method: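 ATP content via CellTiter-Glo luminescence served as the viability measure. Cells: ARE-bla HepG2, 2,000 per well. Exposure: 16 hrs, 37C/5% CO2.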

[14] = qHTS assay for small molecule activators of the heat shock response signaling pathway - cell viability counter screen (AID 743209); further: nearly all actives have a fitted effect of over 50% in size
Summary of the method: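 Compounds dissolved in DMSO were added to overnight-plated HSE-bla HeLa cells and left 5 h at 37 C. Cell viability was quantified by luminescence using CellTiter-Glo.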

[15] = qHTS assay for small molecule activators of the heat shock response signaling pathway (AID 743210; active means well fitted activation curve with a large enough effect in the signal ratio in the repeat runs, with a control signal flat, not every such curve was filed as active; inconclusive means weak or mixed curves; the % refers to the signal ratio;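 further: HeLa cells with beta-lactamase reporter driven by heat shock elements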)
Summary of the method: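 Beta-lactamase reporter read-out: FRET substrate fluorescence after 2.5 h at RT, following 5 h compound treatment at 37 C of HeLa cells carrying HSE-driven bla reporter; quantitative HTS format.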

[16] = qHTS assay to identify small molecule agonists of the peroxisome proliferator-activated receptor delta (PPARd) signaling pathway - cell viability counter screen (AID 743211); further: nearly all actives have a fitted effect of over 55% in size; further: potency means the concentration at half of the fitted maximal effect
Summary of the method: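 Counter screen for cytotoxicity run in parallel with the PPARd reporter screen. Beta-lactamase reporter HEK293H cells exposed to compounds 17 h; ATP-based CellTiter-Glo luminescence quantified viability.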

[17] = molecular target: Aryl hydrocarbon receptor (Homo sapiens) (UniProt P35869); assay: qHTS assay to identify small molecule that activate the aryl hydrocarbon receptor (AhR) signaling pathway (AID 743085); further: nearly all actives have a fitted effect of over 15% in size; further: potency means the concentration at half of the fitted maximal effect;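 on activation: HG2L7.5c1 human HepG2 liver cells with stably integrated DRE-driven firefly reporter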
Aryl hydrocarbon receptor (Homo sapiens), sequence (P35869 whole entry, looked up): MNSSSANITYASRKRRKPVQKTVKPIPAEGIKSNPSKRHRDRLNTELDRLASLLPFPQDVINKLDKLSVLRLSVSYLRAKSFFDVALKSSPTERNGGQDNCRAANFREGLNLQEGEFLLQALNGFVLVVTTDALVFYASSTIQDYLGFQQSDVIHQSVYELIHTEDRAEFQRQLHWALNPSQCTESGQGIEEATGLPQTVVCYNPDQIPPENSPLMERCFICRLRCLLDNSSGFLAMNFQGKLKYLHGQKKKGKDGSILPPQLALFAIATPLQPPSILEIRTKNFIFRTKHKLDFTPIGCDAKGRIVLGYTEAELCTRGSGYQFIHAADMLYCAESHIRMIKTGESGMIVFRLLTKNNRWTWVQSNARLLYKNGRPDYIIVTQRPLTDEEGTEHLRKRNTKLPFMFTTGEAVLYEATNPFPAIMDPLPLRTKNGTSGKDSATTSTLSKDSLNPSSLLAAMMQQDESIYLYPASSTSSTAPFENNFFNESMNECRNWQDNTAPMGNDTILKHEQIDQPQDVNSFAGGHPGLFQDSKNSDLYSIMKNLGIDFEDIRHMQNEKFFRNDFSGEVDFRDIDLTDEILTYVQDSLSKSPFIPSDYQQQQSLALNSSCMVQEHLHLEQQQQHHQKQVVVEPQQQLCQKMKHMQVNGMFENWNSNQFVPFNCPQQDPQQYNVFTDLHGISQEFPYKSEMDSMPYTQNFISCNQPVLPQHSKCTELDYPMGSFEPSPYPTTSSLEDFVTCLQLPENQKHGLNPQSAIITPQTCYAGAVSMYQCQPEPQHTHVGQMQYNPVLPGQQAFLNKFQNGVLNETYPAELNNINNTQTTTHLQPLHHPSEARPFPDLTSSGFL
Summary of the method: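 Compounds were tested in HepG2 hepatocellular carcinoma cells harbouring a stably integrated luciferase gene under control of 20 DREs. Increased reporter signal after 24 h treatment at 37C was taken as AhR activation.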

[18] = molecular target: Peroxisome proliferator-activated receptor gamma (Homo sapiens) (UniProt P37231); assay: qHTS assay to identify small molecule agonists of the peroxisome proliferator-activated receptor gamma (PPARg) signaling pathway (AID 743094; active means well fitted activation curve with a large enough effect in the signal ratio in the repeat runs, not every such curve was filed as active; inconclusive means weak or mixed curves, or effect the other way; inactive means no such curve, though single readings can be large or run the other way; the % refers to the signal ratio)
Peroxisome proliferator-activated receptor gamma (Homo sapiens), sequence (P37231 whole entry, looked up): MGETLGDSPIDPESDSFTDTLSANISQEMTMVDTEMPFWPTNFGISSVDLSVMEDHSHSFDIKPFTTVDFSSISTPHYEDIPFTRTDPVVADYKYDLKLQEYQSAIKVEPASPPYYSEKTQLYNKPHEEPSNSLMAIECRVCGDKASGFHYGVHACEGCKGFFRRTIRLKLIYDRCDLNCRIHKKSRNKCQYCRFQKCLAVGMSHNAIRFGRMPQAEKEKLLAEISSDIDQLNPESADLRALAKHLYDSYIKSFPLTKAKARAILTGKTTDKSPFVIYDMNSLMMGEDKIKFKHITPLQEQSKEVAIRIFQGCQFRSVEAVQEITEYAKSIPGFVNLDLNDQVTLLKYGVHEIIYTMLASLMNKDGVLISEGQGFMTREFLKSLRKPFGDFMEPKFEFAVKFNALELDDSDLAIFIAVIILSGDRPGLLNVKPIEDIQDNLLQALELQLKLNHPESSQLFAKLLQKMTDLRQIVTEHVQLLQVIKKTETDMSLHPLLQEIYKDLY
Summary of the method: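 Agonism was assessed in a beta-lactamase reporter system, HEK293H cells with a stably integrated UAS-bla construct under PPARg control; the 17 h treatment at 37C preceded a 1 h room-temperature FRET substrate read.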

[19] = molecular target: Peroxisome proliferator-activated receptor gamma (Homo sapiens) (UniProt P37231); assay: qHTS assay to identify small molecule antagonists of the peroxisome proliferator-activated receptor gamma (PPARg) signaling pathway (AID 743191; calls by dose curve; further: nearly all actives have a fitted effect of over 30% in size; further: potency means the concentration at half of the fitted maximal effect)
Summary of the method: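 GeneBLAzer PPARg UAS-bla HEK293H cells, 5 h post-plating, exposed to compounds 17 h at 37C. LiveBLAzer B/G FRET substrate added for 1 h at room temperature; beta-lactamase reporter read by fluorescence intensity.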

SMILES	Potency [1]	Potency [2]	Potency [3]	Potency [4]	Potency [5]	Potency [6]	Potency [7]	Potency [8]	Potency (Aromatase (Homo sapiens))	Potency [9]	Potency [10]	Potency [11]	Potency [12]	Potency [13]	Potency [14]	Potency [15]	Potency [16]	Potency [17]	Potency [18]	Potency [19]
CC(C)=CC1C(C(=O)OCc2cccc(Oc3ccccc3)c2)C1(C)C (configuration not stated)	inactive	inactive	inactive	inactive	inactive	inactive	inactive	inactive	inactive	inactive	inactive	inactive	inactive	inactive	inactive	inactive	inactive	–	–	–
O=NN(c1ccccc1)c1ccccc1	inactive	inactive	inactive	inactive	53.7 µM [inconclusive] (active) and inactive	47.4 µM (active)	inactive	inactive	inactive	inactive	inactive	inactive	inactive	inactive	inactive	inactive	inactive	inactive	inactive	inactive
CN(C)P(=O)(N(C)C)N(C)C	inactive	inactive	inactive	inactive	inactive	inactive	inactive	inactive	inactive	inactive	inactive	inactive	inactive	inactive	inactive	inactive	inactive	–	inactive	inactive
CC(C)(c1ccc(OCC2CO2)cc1)c1ccc(OCC2CO2)cc1 (configuration not stated)	55.2 µM (active) and 54.5 µM (active)	inactive	inactive	inactive	inactive	inactive	inactive	inactive	inactive	inactive	inactive	55.7 µM (active)	61.1 µM (active)	inactive	inactive	–	34.7 µM (active)	–	–	–
ClC(Cl)=C(Cl)C(Cl)=C(Cl)Cl	inactive	inactive	inactive	inactive	inactive	inactive	inactive	inactive	inactive	inactive	inactive	inactive	inactive	inactive	inactive	inactive	inactive	inactive	inactive	inactive
CC[n+]1c(-c2ccccc2)c2cc(N)ccc2c2ccc(N)cc21	23.7 µM (active) and 27.2 µM (active)	inactive	26.8 µM [inconclusive] (active) and 30.8 µM [inconclusive] (active)	inactive	4.25 µM [inconclusive] (active) and 19 µM [inconclusive] (active) and 5.47 µM [inconclusive] (active)	inactive	inactive	54.2 µM (active)	18.8 µM (active) and 26.6 µM (active) and 12.1 µM (active)	inactive and 30.5 µM (active)	inactive and 12.1 µM (active)	–	–	inactive	inactive	–	24.4 µM (active)	26.6 µM (active) and 29.8 µM (active) and 12.1 µM (active)	inactive	48.8 µM (active) and 26.6 µM (active)
CC(C)Nc1nc(Cl)nc(NC(C)C)n1	inactive	inactive	inactive	inactive	inactive	inactive	inactive	inactive	inactive	inactive	inactive	inactive	inactive	inactive	inactive	inactive	inactive	–	inactive	inactive
c1ccc2c(c1)Nc1ccccc1S2	inactive	inactive	inactive	inactive	inactive	26.6 µM (active) and 38.6 µM (active)	inactive	inactive	inactive	inactive	inactive	inactive	inactive	inactive	inactive	inactive	inactive	–	inactive	inactive
C[C@]12CCC(=O)C=C1CC[C@@H]1[C@@H]2CC[C@@]2(C)[C@H]1CC[C@]2(C)O	10.6 µM (active) and 24.5 µM (active)	inactive	inactive	inactive	2.13 µM [inconclusive] (active) and 4.25 µM [inconclusive] (active) and 1.39 µM [inconclusive] (active)	376 nM (active) and 106 nM (active) and 179 nM (active)	inactive	inactive	inactive	inactive	inactive	inactive	–	inactive	inactive	inactive	inactive	inactive	inactive	–
CCC1(c2ccc(N)cc2)CCC(=O)NC1=O (configuration not stated)	inactive	inactive	inactive	inactive	inactive	inactive	inactive	inactive	–	inactive	inactive	inactive	–	inactive	inactive	inactive	inactive	inactive	inactive	inactive
CN(C)c1nc(=O)n(C2CCCCC2)c(=O)n1C	inactive	inactive	inactive	inactive	inactive	inactive	inactive	inactive	inactive	inactive	inactive	inactive	inactive	inactive	inactive	inactive	inactive	inactive	inactive	inactive
COc1ccc(C=O)cc1OC	inactive	inactive	inactive	inactive	inactive	inactive and 6.86 µM (active)	inactive	inactive	inactive	inactive	inactive	inactive	inactive	inactive	inactive	inactive	inactive	–	inactive	inactive
